Outcome and Potency data for twelve compounds are collected here from PubChem BioAssay (NCATS).

The target of test [1] is Guanine nucleotide-binding protein G(i) subunit alpha-1 (Homo sapiens) (UniProt P63096). In words: qHTS Assay for Inhibitors of RGS12 GoLoco Motif Activity (Green Fluorophore) (AID 879).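 Further: negative values mean loss of peptide binding seen as reduced polarization.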 In outline: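 Fluorescence polarization assay: 50 nM Gαi1 with 10 nM FITC-labeled RGS12 GoLoco peptide in 10 mM Tris pH 7.5, 150 mM NaCl, 0.1 mM GDP, 0.05% NP40, 10 min at room temperature with compound.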

Test [2] has as its target Cytochrome P450 2D6 (Homo sapiens) (UniProt P10635). Nature of the test: qHTS Assay for Inhibitors and Substrates of Cytochrome P450 2D6 (AID 891). Further: nearly all actives have a fitted effect of over 60% in size. Further: potency means the concentration at half of the fitted maximal effect. Summed up: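 Human CYP2D6 (5 nM) with 30 uM Luciferin-ME EGE (at Km) in 100 mM KPO4, compound preincubated 10 min, then NADPH regeneration system for 60 min at room temperature. Luciferin read by luminescence; normalized to 1.43 uM quinidine.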
(In general: Quantitative high-throughput screening tests each substance at several concentrations.)

Test [3] addresses Muscarinic acetylcholine receptor M1 (Rattus norvegicus) (UniProt P08482). Nature of the test: qHTS Assay for Antagonists of Acetylcholine Muscarinic M1 Receptor: Kinetic Measurement of Intracellular Calcium Response (AID 943).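 Further: Fluo-4 calcium signal as peak divided by basal fluorescence over 4 min; series mostly up to about 35 µM; nearly all actives have a fitted effect of over 75% in size.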 Summed up:
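Rat M1-CHO cells, 2000/well, overnight → Fluo-4 no-wash dye with probenecid, 1 h 37C → compound 10 min, room temp → basal read 6 s → carbachol EC80 (100 nM) → 4 min kinetic read; peak/basal.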

Test [4] shares this target. Nature of the test: qHTS Assay for Antagonists of Acetylcholine Muscarinic M1 Receptor: Measurement of IP-One Response (AID 944). Further: nearly all actives have a fitted effect of over 75% in size. Summed up:
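M1-CHO (rat), 2000 cells/well, overnight recovery; cpd 10 min; carbachol EC80 (200 nM), 30 min, HEPES buffer + 50 mM LiCl pH 7.4; IP-One HTRF, Ex 337, Em 620/665 nm.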

Test [5] addresses Pyruvate kinase (Leishmania mexicana) (UniProt Q27686). Nature of the test: qHTS Validation Assay for Inhibitors of Leishmania Mexicana Pyruvate Kinase (AID 945). Further: potency means the concentration at half of the fitted maximal effect. In outline: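 Eight-point qHTS titrations; enzyme 0.2 nM LmPYK (E451W mutant); substrates 0.5 mM PEP, 0.1 mM ADP; 7 mM MgCl2; 1 h room temperature; PKLight luminescence normalized to neutral control.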
Test [6] can be described thus: MultiTox-Fluor Cytotoxicity Assay - LYMP1-001 - Dead Cells (AID 946).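 Further: cells exposed to compound for 16 h.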 Summed up: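 Seed 2500 LYMP1-001 cells/well, incubate 5 hr at 37 C; add compound, 16 hr at 37 C; add MultiTox-Fluor reagent, 60 min RT; read dead-cell fluorescence Ex/Em=485/520. Normalize to DMSO and 15 uM tetraoctylammonium bromide.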
The target of test [7] is Pyruvate kinase PKM (Homo sapiens) (UniProt P14618). In words: qHTS Assay for Activators of Human Muscle Pyruvate Kinase (AID 954; active means well fitted curve in the direction sought with a large enough effect, not every such curve was filed as active). Summed up:
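Reaction: 0.1 nM purified PKM2 with 0.5 mM phosphoenolpyruvate and 0.1 mM ADP, room temperature, 1 h. Readout: luciferase-based ATP luminescence after stop reagent. Activators judged against a 0.3 nM enzyme column.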

The nature of test [8]: MultiTox-Fluor Cytotoxicity Assay - LYMP1-002 - Live Cells (AID 955).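 Further: cells exposed to compound for 16 hours.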 Summed up:
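Read-out is live-cell protease activity (cell-permeant GF-AFC substrate, fluorescence Ex/Em=405/510), where a decrease indicates acute toxicity. Human lymphoblastoid cells were treated 16 hours at 37 C in a concentration series, and AC50 values came from standard Hill modelling.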

Test [9] addresses Cytochrome P450 3A4 (Homo sapiens) (UniProt P08684). Nature of the test: qHTS Assay for Activators of Cytochrome P450 3A4 (AID 885). Further: nearly all actives have a fitted effect of over 65% in size. Summed up: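 Steps: enzyme/substrate mix dispensed; compound added, 10 min RT; NADPH regeneration solution added, 60 min RT; luciferin detection buffer stops reaction; 20 min later luminescence measured.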
Test [10] deals with Cytochrome P450 2C19 (Homo sapiens) (UniProt P33261). In words: qHTS Assay for Inhibitors and Substrates of Cytochrome P450 2C19 (AID 899). Further: nearly all actives have a fitted effect of over 60% in size. Further: potency means the concentration at half of the fitted maximal effect. In outline: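 Luminescence readout of luciferin formed from 10uM Luciferin-H EGE (KM level) by 5 nM CYP2C19 in 50mM KPO4. 60 min NADPH-driven reaction at 37C after 10 min compound preincubation; data scaled to 57uM ketoconazole inhibition.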

A short description of test [11]: qHTS Assay for Identification of Small Molecule Agonists for Thrombopoietin (TPO) Signaling Pathway (AID 917). Further: potency means the concentration at half of the fitted maximal effect. Summed up: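 Murine Ba/F3 cells stably expressing human TPO receptor and a Glycoprotein IIb promoter–luciferase reporter were IL-3-starved overnight, then treated with compounds plus TPO (26 pM final, its EC50) for 24 hrs at 37 C; luminescence was read.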

Test [12] concerns the target Pyruvate kinase PKM (Homo sapiens) (UniProt P14618). Nature of the test: qHTS Assay for Inhibitors of Human Muscle Pyruvate Kinase (AID 958). The conditions noted are these: purified human PKM enzyme activity. In outline: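 ATP production by PKM2 detected via luciferase luminescence after 1 h room-temperature reaction (0.1 nM enzyme, PEP at Km 0.5 mM, ADP 0.1 mM, pH 7.2 imidazole buffer). Inhibition scaled to no-enzyme control; activation referenced to 0.3 nM enzyme wells.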

Test [13] in a line: qHTS Assay for Identification of Small Molecule Agonists for NFkB Signaling Pathway (AID 928; calls by dose curve). The conditions noted are these: NFkB beta-lactamase reporter cells, blue/green ratio. Summed up:
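ME-180 NFkB-bla cells carry a beta-lactamase reporter under an NFkB response element. Compound plus 10 pM TNF alpha (final) was applied for 5 hrs at 37 C. After 2 hrs with LiveBLAzer substrate, 460/530 nm emission was read at 405 nm excitation.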

Test [14] deals with Cytochrome P450 3A4 (Homo sapiens) (UniProt P08684). Nature of the test: qHTS Assay for Inhibitors and Substrates of Cytochrome P450 3A4 (AID 884). Further: nearly all actives have a fitted effect of over 50% in size. Further: potency means the concentration at half of the fitted maximal effect. In outline:
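20 nM human CYP3A4 with 25 uM Luciferin-PPXE (at KM) in 200 mM KPO4, preincubated 10 min with compound; NADPH regeneration started a 60 min RT reaction. Luciferin detected by luminescence, normalized to 57 uM ketoconazole as full inhibition.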

Test [15] is described as follows: qHTS Assay for Identification of Small Molecule Antagonists for NFkB Signaling Pathway (AID 895; active means well fitted inhibition curve with a large enough effect in the signal ratio, with a control signal flat, not every such curve was filed as active; the % refers to the signal ratio). In outline:
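Beta-lactamase reporter read-out (460 and 530 nm emission ratio, 405 nm excitation, 2 hrs substrate loading RT) after 5 hr stimulation with 10 pM TNF alpha in compound-treated NFkB-bla ME-180 cells in low-serum medium.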

Test [16] in a line: Confirmation and Secondary Assay for Modulators of Hemoglobin Beta Chain Splicing at IVS2 654 locus (AID 910).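 Further: HeLa cells stably carrying EGFP split by mutant beta-globin IVS2-654 intron; per-well total GFP intensity by laser scanning cytometry after 2-day treatment.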 In outline: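 Readout: per-well total peak green fluorescence (488 nm ex, 500–520 nm em) from objects 5–250 µm, reflecting correct splicing of an EGFP-654 reporter. Compounds were applied for 2 days at 37 °C to overnight-plated HeLa EGFP-654 cells; controls were DMSO and 500 nM IVS2-654 PNA.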

A short description of test [17]: qHTS Assay for Identification of Small Molecule Antagonists for Thrombopoietin (TPO) Signaling Pathway (AID 918). Further: potency means the concentration at half of the fitted maximal effect; nearly all actives have a fitted effect of over 60% in size. The conditions noted are these: TPO-dependent cell signaling reporter, antagonist mode. Summed up: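 Ba/F3 (murine, hTPO-R, GPIIb-luc reporter); overnight IL-3 withdrawal; cpd + TPO 26 pM final (EC50); 24 h 37 C/5% CO2; Steadylite luminescence after 10 min RT.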

The nature of test [18]: Confirmation and Secondary Assay for Modulators of Hemoglobin Beta Chain Splicing at IVS2 705 locus (AID 930).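 Further: HeLa cells stably expressing the EGFP-705 splicing reporter; GFP fluorescence per well restored by corrected splicing of the IVS2-705 intron in EGFP; series mostly up to about 46 µM.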 Summed up: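 HeLa IVS2-705 EGFP reporter cells, 500/well, compound 2 d at 37C; correct splicing yields fluorescent EGFP. Control: 500 nM antisense PNA. Read-out: total peak GFP intensity.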

Where “and” joins values, the source holds several entries; their conditions need not be identical. Identical values can stand only once. Inconclusive results are not listed. Some compounds were tested as several samples or in several runs, with calls that do not always agree. Calls of active or inactive are those of the source. Unless noted, the call rests on the fitted dose curve; in most records, active means well fitted curve in the direction sought with a large enough effect; inconclusive means small, poorly fitted or top-dose-only effect, or another doubt; inactive means no such curve, though single readings can be large; an effect the other way counts as inactive or inconclusive.

Sequence of Cytochrome P450 3A4 (Homo sapiens) (P08684 whole entry, looked up): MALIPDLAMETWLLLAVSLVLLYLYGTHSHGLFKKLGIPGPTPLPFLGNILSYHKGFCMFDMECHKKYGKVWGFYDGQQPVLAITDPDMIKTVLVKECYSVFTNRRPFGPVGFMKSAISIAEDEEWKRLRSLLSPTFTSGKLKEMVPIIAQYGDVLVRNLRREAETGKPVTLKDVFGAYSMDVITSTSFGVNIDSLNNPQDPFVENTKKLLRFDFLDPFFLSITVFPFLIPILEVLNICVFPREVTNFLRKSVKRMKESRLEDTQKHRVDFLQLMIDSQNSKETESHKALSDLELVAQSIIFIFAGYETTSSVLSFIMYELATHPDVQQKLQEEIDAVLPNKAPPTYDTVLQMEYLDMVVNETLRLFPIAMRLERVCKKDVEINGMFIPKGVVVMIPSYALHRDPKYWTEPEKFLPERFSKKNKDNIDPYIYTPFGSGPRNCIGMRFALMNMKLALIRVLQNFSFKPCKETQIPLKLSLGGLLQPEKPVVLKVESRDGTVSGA
Sequence of Pyruvate kinase PKM (Homo sapiens) (P14618 whole entry, looked up): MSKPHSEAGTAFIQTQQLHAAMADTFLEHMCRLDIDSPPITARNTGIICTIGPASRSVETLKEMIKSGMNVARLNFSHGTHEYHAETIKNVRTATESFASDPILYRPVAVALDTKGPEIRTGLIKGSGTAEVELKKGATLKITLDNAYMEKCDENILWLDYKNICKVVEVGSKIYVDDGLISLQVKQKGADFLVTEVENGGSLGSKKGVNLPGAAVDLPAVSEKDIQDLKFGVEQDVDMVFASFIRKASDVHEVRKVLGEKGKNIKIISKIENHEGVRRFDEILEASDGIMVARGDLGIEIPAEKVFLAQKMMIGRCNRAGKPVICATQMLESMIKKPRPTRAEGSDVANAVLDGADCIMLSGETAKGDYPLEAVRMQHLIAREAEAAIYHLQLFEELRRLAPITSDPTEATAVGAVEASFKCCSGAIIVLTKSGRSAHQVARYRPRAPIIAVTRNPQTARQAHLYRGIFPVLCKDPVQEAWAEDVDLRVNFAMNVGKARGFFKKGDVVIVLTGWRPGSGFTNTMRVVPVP
Sequence of Cytochrome P450 2D6 (Homo sapiens) (P10635 whole entry, looked up): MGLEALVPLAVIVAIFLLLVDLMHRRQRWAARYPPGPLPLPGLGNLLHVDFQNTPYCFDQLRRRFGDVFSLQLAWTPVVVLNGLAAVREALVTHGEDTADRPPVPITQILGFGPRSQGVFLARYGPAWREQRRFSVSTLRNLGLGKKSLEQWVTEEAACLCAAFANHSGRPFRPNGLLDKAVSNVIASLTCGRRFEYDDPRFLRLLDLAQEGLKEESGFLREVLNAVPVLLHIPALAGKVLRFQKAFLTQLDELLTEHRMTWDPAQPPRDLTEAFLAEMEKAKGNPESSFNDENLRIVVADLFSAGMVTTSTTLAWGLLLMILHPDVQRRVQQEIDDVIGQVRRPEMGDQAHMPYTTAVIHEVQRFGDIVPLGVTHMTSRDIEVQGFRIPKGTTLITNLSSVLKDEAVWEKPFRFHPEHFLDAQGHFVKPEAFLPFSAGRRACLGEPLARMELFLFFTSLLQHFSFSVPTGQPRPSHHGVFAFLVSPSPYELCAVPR
Sequence of Pyruvate kinase (Leishmania mexicana) (Q27686 2-499 E452W): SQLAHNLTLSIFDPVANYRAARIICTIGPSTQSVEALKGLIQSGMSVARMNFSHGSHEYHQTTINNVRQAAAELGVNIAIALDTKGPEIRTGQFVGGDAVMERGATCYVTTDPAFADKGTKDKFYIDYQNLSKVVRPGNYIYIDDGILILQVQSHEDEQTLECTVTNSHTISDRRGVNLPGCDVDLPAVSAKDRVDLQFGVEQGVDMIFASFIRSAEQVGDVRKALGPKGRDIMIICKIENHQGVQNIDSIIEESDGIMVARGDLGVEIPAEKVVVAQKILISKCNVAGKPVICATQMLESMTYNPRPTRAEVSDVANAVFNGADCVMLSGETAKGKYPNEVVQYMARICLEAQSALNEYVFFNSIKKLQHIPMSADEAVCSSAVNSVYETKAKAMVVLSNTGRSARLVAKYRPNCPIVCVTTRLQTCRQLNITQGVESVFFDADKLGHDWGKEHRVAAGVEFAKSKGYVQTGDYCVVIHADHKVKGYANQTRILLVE
Sequence of Cytochrome P450 2C19 (Homo sapiens) (P33261 whole entry, looked up): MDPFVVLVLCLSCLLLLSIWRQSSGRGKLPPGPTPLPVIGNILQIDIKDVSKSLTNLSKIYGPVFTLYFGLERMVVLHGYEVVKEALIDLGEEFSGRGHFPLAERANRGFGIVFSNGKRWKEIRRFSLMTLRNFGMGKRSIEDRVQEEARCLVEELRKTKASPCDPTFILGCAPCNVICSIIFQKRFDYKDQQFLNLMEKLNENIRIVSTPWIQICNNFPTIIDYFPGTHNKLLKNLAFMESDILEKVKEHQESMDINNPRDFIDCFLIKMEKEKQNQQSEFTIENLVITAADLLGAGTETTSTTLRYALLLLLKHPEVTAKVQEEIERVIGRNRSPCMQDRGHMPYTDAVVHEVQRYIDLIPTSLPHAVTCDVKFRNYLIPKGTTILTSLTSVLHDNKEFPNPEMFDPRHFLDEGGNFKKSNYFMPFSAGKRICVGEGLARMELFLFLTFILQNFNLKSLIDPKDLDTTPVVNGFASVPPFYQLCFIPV
Sequence of Guanine nucleotide-binding protein G(i) subunit alpha-1 (Homo sapiens) (P63096 whole entry, looked up): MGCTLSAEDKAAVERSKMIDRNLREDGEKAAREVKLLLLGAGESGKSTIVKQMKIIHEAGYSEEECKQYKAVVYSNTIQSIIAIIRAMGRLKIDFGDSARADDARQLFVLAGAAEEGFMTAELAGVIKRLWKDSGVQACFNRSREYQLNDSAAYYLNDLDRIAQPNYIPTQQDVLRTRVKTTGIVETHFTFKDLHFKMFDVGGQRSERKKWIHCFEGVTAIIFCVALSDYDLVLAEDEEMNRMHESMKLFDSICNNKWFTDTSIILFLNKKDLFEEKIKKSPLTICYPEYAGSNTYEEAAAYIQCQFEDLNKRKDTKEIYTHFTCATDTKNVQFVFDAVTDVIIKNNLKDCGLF
Sequence of Muscarinic acetylcholine receptor M1 (Rattus norvegicus) (P08482 whole entry, looked up): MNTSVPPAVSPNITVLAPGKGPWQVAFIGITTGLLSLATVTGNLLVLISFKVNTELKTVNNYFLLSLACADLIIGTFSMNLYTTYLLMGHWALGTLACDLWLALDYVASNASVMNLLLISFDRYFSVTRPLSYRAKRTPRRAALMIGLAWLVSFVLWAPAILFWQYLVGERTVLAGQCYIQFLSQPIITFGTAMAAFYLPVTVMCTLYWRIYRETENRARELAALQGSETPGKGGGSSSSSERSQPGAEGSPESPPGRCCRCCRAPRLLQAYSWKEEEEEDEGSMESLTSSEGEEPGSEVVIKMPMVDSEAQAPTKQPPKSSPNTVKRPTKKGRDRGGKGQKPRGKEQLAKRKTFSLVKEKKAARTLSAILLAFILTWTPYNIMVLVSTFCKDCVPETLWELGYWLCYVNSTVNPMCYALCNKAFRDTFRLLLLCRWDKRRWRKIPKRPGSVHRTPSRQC

`Cc1cc(O)c2c(c1)C(=O)c1cc(O)cc(O)c1C2=O`: the compound was called inactive in [1] and in [7]. In addition, the Potency in [2] was 31.6 µM (active). The Potency entry in test [3], in [4], in test [5], in [6] and in test [8] was “inactive” each time.

In the case of `Cc1cccc(C#Cc2ccccc2)n1`, the compound was called inactive in test [1], in test [9] and in test [7]. The Potency entry in test [10] is “inactive and 7.94 µM (active)”; in test [11] it was 1 µM (active); in test [5] it was 15.8 µM (active); in [12], 25.1 µM (active).

Consider `O=c1cc(N2CCOCC2)oc2c(-c3ccccc3)cccc12`, for which the outcome in [1], in [9] and in test [7] was inactive. Besides, the Potency in test [13] was 7.08 µM (active). In addition, in [5], the Potency entry was “inactive”.

Take `NCCCCNCCCN`: the compound was called inactive in test [1] and in test [7]. Besides, the Potency entry in test [14], in [15], in test [16], in test [18], in test [3] and in [5] was “inactive” each time. Further, in [17], the Potency is 6.31 µM (active).

For `CNC[C@H](O)c1ccc(O)c(O)c1`, the compound was called inactive in test [1] and in test [7]. For the same compound, the Potency result in test [11] and in [5] was “inactive” each time.

`Cc1cc2cc3c(C)cc(=O)oc3c(C)c2o1`: the Potency in [14] is 3.98 µM (active). Moreover, the result in [9] was inactive. The Potency entry in test [16] and in test [18] was “inactive” in each case.

On to `O=c1c(O)c(-c2cc(O)c(O)c(O)c2)oc2cc(O)cc(O)c12`, for which the call in [1], in [9] and in test [7] was inactive. Also, the Potency result in test [2], in [3], in test [4] and in [5] was “inactive” throughout. Also, in test [17], the Potency is 10 µM (active).

As to `CC(C)c1ccc2c(c1)c(SC(C)(C)C)c(CC(C)(C)C(=O)O)n2Cc1ccc(Cl)cc1`, the call in [1], in test [9] and in test [7] was inactive. In addition, the Potency entry in test [4] and in [5] was “inactive” each time.

On to `CN(C)CCc1c[nH]c2ccc(Cn3cncn3)cc12`, for which the Potency entry in test [14], in test [16] and in test [18] was “inactive” each time.

As for `Oc1ccc(-c2nc(-c3ccc(F)cc3)c(-c3ccncc3)[nH]2)cc1`, the result in test [1] and in [7] was inactive. For the same compound, the Potency is 12.6 µM (active) and 5.01 µM (active) in test [2]; 794 nM (active) in test [10]. Besides, the Potency entry in test [3], in test [4] and in test [5] was “inactive” in each case.

In the case of `Cc1nc2n(c(=O)c1CCN1CCC(c3noc4cc(F)ccc34)CC1)CCCC2`, the compound was called inactive in test [1] and in [10]. In addition, the Potency in test [2] was 7.94 µM (active). Further, the Potency result in test [15], in test [11] and in test [5] was “inactive” throughout.

On to `O=C(CCc1ccc(O)cc1)c1c(O)cc(O)cc1O`, for which the call in [1], in [9] and in [7] was inactive. Also, the Potency in test [14] was 2 µM (active) and 15.8 µM (active); in test [10], 3980 nM (active). In addition, the Potency entry in test [16], in test [11], in test [18], in test [3], in [4] and in test [5] was “inactive” in each case.
